# Results filed as inconclusive are left out. Active and inactive are the calls of the source. Rule for the calls: active = hit-call score of the fitted dose curve at least 0.9, where 1 is the maximum; inconclusive = response in the unintended direction; inactive = score below 0.9.
# Test system: guinea pig Dopamine Transporter (DAT), gene 100714898
# Test: NVS_TR_gDAT: NovaScreen (NVS) Transporter Assay for guinea pig Dopamine Transporter (DAT) (AID 2283369);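 note: active compounds lower bound radioligand signal relative to DMSO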
# Method in brief: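 Scintillation counts of filter-retained radioligand report binding to guinea pig striatal membranes after 2 h. Activity scored as signal loss relative to DMSO, first at 25 uM in duplicate, then in concentration series to 50 uM.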
row,SMILES,AC50
1,Oc1ccc(Cc2ccc(O)cc2)cc1,10.1 µM (active)
2,CC(C)N(C(=O)CCl)c1ccccc1,11.8 µM (active)
3,Oc1cccc(-c2ccccc2)c1,13.9 µM (active)

# Biological target: human Dopamine Transporter (DAT), SLC6A3 (gene 6531) (UniProt Q01959)
# Sequence (Q01959 whole entry, looked up): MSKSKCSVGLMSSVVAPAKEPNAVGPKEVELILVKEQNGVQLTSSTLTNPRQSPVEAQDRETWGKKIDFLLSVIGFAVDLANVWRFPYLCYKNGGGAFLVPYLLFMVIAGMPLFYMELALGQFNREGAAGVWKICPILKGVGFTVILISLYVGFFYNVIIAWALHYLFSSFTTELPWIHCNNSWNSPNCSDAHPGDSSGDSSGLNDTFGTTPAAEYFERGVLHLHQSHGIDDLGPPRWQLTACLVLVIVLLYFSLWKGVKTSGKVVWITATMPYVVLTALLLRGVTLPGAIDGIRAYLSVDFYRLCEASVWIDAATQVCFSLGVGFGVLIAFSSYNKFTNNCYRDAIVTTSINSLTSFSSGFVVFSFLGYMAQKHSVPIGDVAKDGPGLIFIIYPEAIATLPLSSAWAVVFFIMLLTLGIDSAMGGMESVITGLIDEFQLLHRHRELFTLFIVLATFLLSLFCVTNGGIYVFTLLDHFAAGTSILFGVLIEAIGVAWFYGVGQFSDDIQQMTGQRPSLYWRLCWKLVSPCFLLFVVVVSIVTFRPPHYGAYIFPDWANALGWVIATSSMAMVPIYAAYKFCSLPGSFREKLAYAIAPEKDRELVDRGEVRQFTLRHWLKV
# Test: NVS_TR_hDAT: NovaScreen (NVS) Transporter Assay for human Dopamine Transporter (DAT) (AID 2283374);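 note: activity means loss of bound radioligand signal relative to DMSO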
# Method in brief: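 Duplicate single-point screening at 25 uM preceded concentration-series follow-up of actives. Binding was measured by competitive displacement of a radioligand from DAT protein, filter-counted by scintillation 1 h after dosing. Decrease relative to DMSO taken as activity.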
row,SMILES,AC50
1,CC(C)=CC1C(C(=O)OCc2cccc(Oc3ccccc3)c2)C1(C)C (centres undefined),17.2 µM (active)
2,Oc1ccc(Cc2ccc(O)cc2)cc1,9.05 µM (active)
3,[Cl][Sn]([c]1ccccc1)([c]1ccccc1)[c]1ccccc1,2.89 µM (active)
4,CC(C)N(C(=O)CCl)c1ccccc1,11.1 µM (active)
5,Oc1cccc(-c2ccccc2)c1,10.6 µM (active)
6,Cc1ccc(OP(=O)(Oc2ccc(C)cc2C)Oc2ccc(C)cc2C)c(C)c1,17.4 µM (active)
